Data on nine compounds can be found in PubChem BioAssay (NCI).

Compounds without any hit were thinned out: in the full panel of roughly 83,000, 20% have a hit.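 The endpoint reported here, percent growth, reads 100 for growth as untreated, 0 for no net growth and -100 for all cells dead.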 Values without a mark were called inactive. Calls of active or inactive are those of the source. Rule for the calls: active = growth percent below 10; inactive = the rest.

Test systems include SR leukemia; RPMI-8226 leukemia; OVCAR-8 ovarian; OVCAR-5 ovarian; OVCAR-4 ovarian; SK-OV-3 ovarian; IGROV1 ovarian; OVCAR-3 ovarian; HS 578T breast; NCI/ADR-RES ovarian; T-47D breast; BT-549 breast; MDA-MB-435 melanoma; SW-620 colon; MCF7 breast; HCT-116 colon; HCC-2998 colon; KM12 colon.
Holding throughout (assay): NCI-60 one-dose screen, 48 h (100 = growth as untreated, 0 = no growth, -100 = all killed)
What all share (conditions): 10 µM unless noted

Take `CC(=O)Nc1nccs1`: the growth with SR leukemia is 111%; in the assay with RPMI-8226 leukemia, 102%; in the assay with OVCAR-8 ovarian it was 103%; in the assay with OVCAR-5 ovarian, 84.3%; in the assay on OVCAR-4 ovarian, 117%; with SK-OV-3 ovarian, 98.8%. Further, the growth with IGROV1 ovarian is 94.7%; with OVCAR-3 ovarian, 99.6%; with HS 578T breast, 91.7%; in the assay on NCI/ADR-RES ovarian, 94.3%; in the assay with T-47D breast, 97.7%; in the assay on BT-549 breast, 112%. In addition, the growth is 106% in the assay with MDA-MB-435 melanoma; 92.5% with SW-620 colon; 91.2% in the assay on MCF7 breast; 101% in the assay on HCT-116 colon; 102% in the assay with HCC-2998 colon; 96% in the assay with KM12 colon.
Regarding `NC(N)=N/N=C/c1ccc(Br)cc1`, the growth with SR leukemia is 18.4%; in the assay with RPMI-8226 leukemia, 21.5%; with OVCAR-8 ovarian, 78.9%; in the assay with OVCAR-5 ovarian, 73.5%; in the assay on OVCAR-4 ovarian it was 51.8%; in the assay with SK-OV-3 ovarian it was -19.4% (active). The growth in the assay on IGROV1 ovarian is 19.3%; in the assay on OVCAR-3 ovarian it was 62.3%; in the assay on HS 578T breast, 67.5%; in the assay on NCI/ADR-RES ovarian, 28.2%; with T-47D breast, -26.9% (active); with BT-549 breast it was 92.3%. Besides, the growth in the assay with MDA-MB-435 melanoma was -33.1% (active); in the assay with SW-620 colon it was 16.8%; in the assay on MCF7 breast, 4.98% (active); with HCT-116 colon it was -26.3% (active); in the assay with HCC-2998 colon it was 56.7%; in the assay on KM12 colon, 18.3%.
Regarding `COc1c(C)cnc(CSc2nc(-c3ccc(C)cc3)cn2-c2ccc(Cl)cc2)c1C`, the growth with SR leukemia was 74.8%; in the assay with RPMI-8226 leukemia it was 89.9%; in the assay with OVCAR-8 ovarian, 98.5%; in the assay on OVCAR-5 ovarian, 97.5%; in the assay on OVCAR-4 ovarian it was 90.2%; in the assay on SK-OV-3 ovarian it was 91%. Also, the growth with IGROV1 ovarian is 93.4%; in the assay with OVCAR-3 ovarian, 93.5%; with HS 578T breast it was 105%; in the assay on NCI/ADR-RES ovarian, 95.5%; in the assay on T-47D breast, 88.1%; in the assay on BT-549 breast, 102%. Also, the growth in the assay on MDA-MB-435 melanoma is 110%; with SW-620 colon it was 100%; with MCF7 breast it was 102%; in the assay on HCT-116 colon, 79.8%; in the assay on HCC-2998 colon, 106%; in the assay on KM12 colon, 105%.
Turning to `CCN(CC)CCNc1ccc(C)c2sc3cc(C)ccc3c(=O)c12`, the growth with SR leukemia is 6.89% (active); with RPMI-8226 leukemia it was 10.4%; in the assay on OVCAR-8 ovarian it was 57%; with OVCAR-5 ovarian, 79.5%; in the assay on OVCAR-4 ovarian it was 85.3%; in the assay with SK-OV-3 ovarian, 74.8%. Moreover, the growth is 52.4% in the assay with IGROV1 ovarian; 76.6% with OVCAR-3 ovarian; 73% with HS 578T breast; 59.2% in the assay with NCI/ADR-RES ovarian; 66.5% in the assay on T-47D breast; 68.3% in the assay on BT-549 breast. In addition, the growth in the assay with MDA-MB-435 melanoma was 37.3%; in the assay on SW-620 colon, 43.6%; in the assay on MCF7 breast, 43.7%; with HCT-116 colon it was 23.1%; in the assay on HCC-2998 colon, 66.4%; with KM12 colon it was 60.1%.
For the compound `Clc1ccc2[nH]c3c(NCCCN4CCOCC4)ncnc3c2c1`, the growth in the assay with SR leukemia is -24.2% (active); in the assay with RPMI-8226 leukemia it was 52.6%; with OVCAR-8 ovarian, 66.5%; in the assay on OVCAR-5 ovarian, 90.8%; with OVCAR-4 ovarian, 77.5%; in the assay on SK-OV-3 ovarian, 81.5%. In addition, the growth in the assay with IGROV1 ovarian was 63.1%; in the assay on OVCAR-3 ovarian it was 85.3%; in the assay on HS 578T breast it was 102%; in the assay with NCI/ADR-RES ovarian, 65.9%; in the assay on T-47D breast, 72.2%; in the assay with BT-549 breast, 77.9%. Also, the growth in the assay with MDA-MB-435 melanoma was 92.8%; in the assay with SW-620 colon, 57.2%; in the assay with MCF7 breast it was 74.6%; in the assay with HCT-116 colon it was 36.3%; in the assay with HCC-2998 colon, 87.4%; in the assay on KM12 colon, 86.5%.
For `CCOC(=O)c1ccc(NC(=O)CCCN(CC)CC)cc1`, the growth with SR leukemia was 92.8%; in the assay with RPMI-8226 leukemia it was 97.8%; with OVCAR-8 ovarian, 102%; with OVCAR-5 ovarian, 106%; with OVCAR-4 ovarian, 111%; in the assay with SK-OV-3 ovarian, 109%. Besides, the growth was 107% with IGROV1 ovarian; 105% in the assay with OVCAR-3 ovarian; 119% in the assay on HS 578T breast; 99% in the assay on NCI/ADR-RES ovarian; 92.6% in the assay with T-47D breast; 83.1% in the assay with BT-549 breast. The growth is 108% in the assay on MDA-MB-435 melanoma; 110% in the assay on SW-620 colon; 96% in the assay on MCF7 breast; 87.3% in the assay with HCT-116 colon; 102% in the assay with HCC-2998 colon; 104% with KM12 colon.
With `Cc1ccc(/C(=N\N=C(N)N)c2ccccc2)cc1`, the growth with SR leukemia is 10.8%; with RPMI-8226 leukemia it was -7.92% (active); in the assay on OVCAR-8 ovarian, 22.4%; with OVCAR-5 ovarian it was 51.4%; in the assay on OVCAR-4 ovarian, 15.8%; with SK-OV-3 ovarian, 4.12% (active). Moreover, the growth is -0.836% (active) with IGROV1 ovarian; -38.5% (active) with OVCAR-3 ovarian; 31.5% with HS 578T breast; 15.5% in the assay with NCI/ADR-RES ovarian; 23% in the assay on T-47D breast; 37.5% with BT-549 breast. The growth in the assay with MDA-MB-435 melanoma is 0.321% (active); in the assay on SW-620 colon it was 30.3%; in the assay on MCF7 breast it was 5.02% (active); with HCT-116 colon it was -66.6% (active); in the assay with HCC-2998 colon it was -3.26% (active); with KM12 colon, 2.94% (active).
On to `O=S(=O)(Cc1ccccc1)c1nc2ccccc2s1`, for which the growth is 17% in the assay on SR leukemia; 20.4% in the assay with RPMI-8226 leukemia; 88.8% in the assay on OVCAR-8 ovarian; 102% in the assay with OVCAR-5 ovarian; 63.7% with OVCAR-4 ovarian; 101% with SK-OV-3 ovarian. The growth is 61.1% with IGROV1 ovarian; 79.2% in the assay on OVCAR-3 ovarian; 96.2% with HS 578T breast; 96.5% in the assay with NCI/ADR-RES ovarian; 76.4% in the assay on T-47D breast; 35.8% with BT-549 breast. Also, the growth in the assay with MDA-MB-435 melanoma was 49%; with SW-620 colon, 26.3%; with MCF7 breast, 30.5%; in the assay on HCT-116 colon, 9.47% (active); in the assay with HCC-2998 colon it was 103%; with KM12 colon, 93%.
As to `COC(=O)CCCNC(=O)C(=O)c1c(O)c(O)c(C(C)C)c2cc(C)c(-c3c(C)cc4c(C(C)C)c(O)c(O)c(C(=O)C(=O)NCCCC(=O)OC)c4c3O)c(O)c12`, the growth with SR leukemia is -1.66% (active); in the assay on RPMI-8226 leukemia, 17.1%; in the assay with OVCAR-8 ovarian it was -15.1% (active); with OVCAR-5 ovarian, 4.86% (active); with OVCAR-4 ovarian, -3.33% (active); in the assay on SK-OV-3 ovarian, -4.94% (active). In addition, the growth in the assay with IGROV1 ovarian is 18.2%; with OVCAR-3 ovarian, 4.88% (active); with HS 578T breast, 12.2%; in the assay with NCI/ADR-RES ovarian, 9.74% (active); in the assay on T-47D breast it was 4.43% (active); with BT-549 breast, 8.07% (active). Further, the growth in the assay on MDA-MB-435 melanoma was 13%; with SW-620 colon, 19.2%; in the assay with MCF7 breast, 10.9%; in the assay with HCT-116 colon, -30.9% (active); in the assay on HCC-2998 colon, 29.5%; with KM12 colon it was 8.55% (active).
